Assay results: PubChem BioAssay AID2156 (Johns Hopkins Ion Channel Center, 2009)
Screen size: about 310,000 compounds; about 3,400 (1.1%) were called active. For the sample, actives were picked, then their nearest neighbours and some compounds at random. Values without a mark were called inactive.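 The calls were made as follows: active = fluorescence ratio B-score at most minus 3 library SDs, with starting brightness B-score within 2 library SDs (cut at about -5.5 in these data); inactive = the rest, inconclusive results apart.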 Square brackets hold non-standard residues; d marks the D form. Peptide text beside a SMILES is read from it. * marks the point of attachment. ξ: configuration not given here. Cbz = O=C(OCc1ccccc1)*; ξL = CC(C)CC(N)C(=O)O; Bz = O=C(c1ccccc1)*; ξP = O=C(O)C1CCCN1

The compounds below were run against Potassium voltage-gated channel subfamily KQT member 2 (Rattus norvegicus) (UniProt O88943) (assay: rat KCNQ2 potassium channel inhibitors, primary screen, cell-based, CHO-K1, FluxOR thallium flux, B-score (AID 2156)). Conditions: 20 min, at 10 µM; hits give low values.
Chain of Potassium voltage-gated channel subfamily KQT member 2 (Rattus norvegicus) (O88943 whole entry, looked up): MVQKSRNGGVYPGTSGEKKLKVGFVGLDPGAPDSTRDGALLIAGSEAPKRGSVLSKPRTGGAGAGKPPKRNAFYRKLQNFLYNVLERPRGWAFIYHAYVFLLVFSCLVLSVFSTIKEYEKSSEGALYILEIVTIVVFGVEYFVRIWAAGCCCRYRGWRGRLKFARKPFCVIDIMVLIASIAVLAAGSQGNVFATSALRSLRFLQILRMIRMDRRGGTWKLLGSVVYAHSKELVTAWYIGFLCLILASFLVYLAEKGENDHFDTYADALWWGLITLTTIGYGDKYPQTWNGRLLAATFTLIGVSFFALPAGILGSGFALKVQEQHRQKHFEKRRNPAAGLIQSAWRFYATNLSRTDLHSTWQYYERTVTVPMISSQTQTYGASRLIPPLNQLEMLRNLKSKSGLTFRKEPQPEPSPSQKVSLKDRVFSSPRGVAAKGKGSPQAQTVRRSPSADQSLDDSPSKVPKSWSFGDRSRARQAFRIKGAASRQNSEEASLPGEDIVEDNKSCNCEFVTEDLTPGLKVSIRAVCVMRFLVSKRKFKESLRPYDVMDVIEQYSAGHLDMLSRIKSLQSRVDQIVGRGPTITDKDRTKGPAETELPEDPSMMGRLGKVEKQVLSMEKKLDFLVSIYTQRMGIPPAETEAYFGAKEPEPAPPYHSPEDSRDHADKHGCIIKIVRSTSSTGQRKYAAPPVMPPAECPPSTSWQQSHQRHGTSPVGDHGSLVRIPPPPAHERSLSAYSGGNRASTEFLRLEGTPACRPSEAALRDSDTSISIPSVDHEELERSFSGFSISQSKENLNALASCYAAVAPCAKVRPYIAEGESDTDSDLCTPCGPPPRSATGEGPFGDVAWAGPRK
In the case of `O=C(/C=C/c1ccccc1)N/C(=C/c1ccccc1)C(=O)Nc1ccccc1O`, the B-score was -0.61.
In the case of `COc1ccc(-c2ccc3nnc(SCC(=O)Nc4ccc(NC(C)=O)cc4)n3n2)cc1`, the B-score was -0.47.
For `C=CCOC(=O)C1=C(C)OC(N)=C(C#N)C1c1ccc(F)cc1` (stereo not given), the B-score was “inactive”.
With `Cc1ccc(NC(=O)CSCC(=O)Nc2sccc2C#N)cc1` the B-score was -0.08.
`Cc1ccc(C(=O)c2c(NC(=O)c3ccncc3)sc3c2CCCC3)cc1` gave a B-score of -3.32.
`CCC1CCC/C1=N\NC(=O)c1ccc(Cl)cc1` (stereo not given) was tested, and the B-score was “inactive”.
In the case of `O=C(Nc1cn(-c2ccccc2)nc1-c1ccccc1)c1ccccc1`, the B-score was -2.94.
In the case of `COc1ccc(OC(C)C(=O)NCCc2nc3ccccc3[nH]2)cc1` (stereo not given), the B-score was “inactive”.
In the case of `CC(c1ccco1)N(C(=O)Nc1ccccc1)C1CCCCC1` (stereo not given), the B-score was -5.91 (active).
For `CC(OC(=O)CNC(=O)c1cccc(F)c1)C(=O)NC1CCCCC1C` (stereo not given), the B-score was “inactive”.
In the case of `O=C1Nc2cc(C(=O)N3CCC(N4CCCCC4)CC3)ccc2S/C1=C\c1ccccc1`, the B-score was -6.65 (active).
In the case of `Cc1cccc(-n2cc(CN3CCN(C(=O)c4ncn[nH]4)CC3)c(-c3cccc(F)c3)n2)c1`, the B-score was -8.35 (active).
In the case of `O=S(=O)(Nc1cccc(-c2ccc(N3CCOCC3)nn2)c1)c1ccc(Cl)c(Cl)c1`, the B-score was “inactive”.
In the case of `C[C@H](NC(=O)c1ccccc1Cl)C(=O)OCCOc1cccc(Cl)c1`, the B-score was -6.72 (active).
`O=C(NCc1ccccn1)Nc1ccc(Cl)cc1` was tested, and the B-score was “inactive”.
`COc1ccc(NS(=O)(=O)c2ccc(C)c(C(=O)NCC(c3cccs3)N3CCOCC3)c2)cc1` (stereo not given) was tested, and the B-score was -0.42.
For `Cc1cc(C)c(NC(=O)C[N+](C)(C)CC(O)COc2cccc3ccccc23)c(C)c1` (stereo not given), the B-score was “inactive”.
Compound `CCOc1ccc(C(=O)Nc2cc(Cl)ccc2-n2cncn2)cc1OC` has a B-score of -0.08.
In the case of `Cc1cccc(C(C)C)c1NC(=O)COC(=O)C1CC(=O)N(Cc2ccccc2)C1` (stereo not given), the B-score was “inactive”.
With `CC1(c2ccccc2)CC(C)(C)N(C(=O)c2cc([N+](=O)[O-])cc([N+](=O)[O-])c2)c2ccccc21` (stereo not given) the B-score was -1.63.
In the case of `Cc1ccc(C)c(NC(=O)C2Cc3ccccc3CN2C(=O)OCc2ccccc2)c1` (stereo not given), the B-score was -6.25 (active).
In the case of `CC(=O)Nc1cccc(C(=O)OCC(=O)NCc2cc(C)c(O)c(C)c2)c1`, the B-score was “inactive”.
`CSc1nc2ccccc2c(=O)n1Cc1ccc(F)cc1` was tested, and the B-score was “inactive”.
With `CSc1ccc(S(=O)(=O)NCC(=O)OCC(=O)NC2(C#N)CCCCC2)cc1[N+](=O)[O-]` the B-score was “inactive”.
With `O=C(Cc1c[nH]c2ccccc12)OCCOC(=O)Cc1c[nH]c2ccccc12` the B-score was -7.66 (active).
For `Cc1ccc(C(=O)CN2C(=O)NC3(CCc4ccccc43)C2=O)c(C)c1` (stereo not given), the B-score was -1.41.
In the case of `COc1ccccc1NC(=O)CSc1nnc(C)n1CC1CCCO1` (stereo not given), the B-score was “inactive”.
`OC(COc1cccc2ccccc12)CN1CCN(c2ccccn2)CC1` (stereo not given) was tested, and the B-score was “inactive”.
In the case of `Cc1ccccc1N1CCN(CC(=O)NCc2ccc(Cl)cc2)CC1`, the B-score was -8.15 (active).
In the case of `COc1ccc(Cl)cc1NC(=O)COC(=O)C(CC(C)C)N1C(=O)C2CC=CCC2C1=O` (stereo not given), the B-score was -5.8 (active).
With `CCOc1ccc(S(=O)(=O)NCCC(=O)NCC(C)(C)N2CCOCC2)cc1` the B-score was “inactive”.
For `CC(=O)c1c(C)[nH]c(C(=O)CN2C(=O)NC(C)(C)C2=O)c1C`, the B-score was “inactive”.
For `CCOc1cc(C(C(=O)NCC2CCCO2)N(C(=O)Cn2nnc3ccccc32)c2cccc(OC)c2)ccc1O` (stereo not given), the B-score was “inactive”.
Work on `CN(Cc1ccccc1)C(=O)CCc1ccccc1` yielded a B-score of -0.03.
`Cc1ccc2c(c1)N(C(=O)CCC(=O)NCc1cccnc1)CCO2` gave a B-score of -0.11.
`O=C(Nc1ccccc1Cl)Nn1cnnc1` was tested, and the B-score was “inactive”.
With `O=C(COC(=O)Cn1[nH]c(=O)c2ccccc2c1=O)Nc1c(Cl)cccc1C(F)(F)F` the B-score was “inactive”.
In the case of `Brc1cnc2ccccc2c1N1CCCCC1`, the B-score was “inactive”.
`CCc1ccc(C(=O)NC(=S)Nc2ccccc2N2CCOCC2)cc1` gave a B-score of -5.43.
For `O=C(COc1ccccc1Cl)Nc1ccccc1C(=O)NC1CC1`, the B-score was “inactive”.
`N#Cc1cccc(OC(=O)c2ccc3c(=O)n4c(nc3c2)CCC4)c1` was tested, and the B-score was -0.01.
In the case of `O=C(CCNC(=O)c1ccc(Br)cc1)Nc1cccc(S(=O)(=O)N2CCCCC2)c1`, the B-score was -0.11.
With `CC1CCCCC1NC(=O)c1cc(=O)[nH]c2ccccc12` (stereo not given) the B-score was -0.66.
`CC(C)(C)N1CC(c2nc3ccccc3n2Cc2ccc(F)cc2)CC1=O` (stereo not given) was tested, and the B-score was -5.93 (active).
`c1ccc(-c2nnc(SCc3nc4ccccc4[nH]3)o2)cc1` was tested, and the B-score was “inactive”.
In the case of `COc1ccc(OC)c(C(=O)c2ccc(Cl)cc2)c1`, the B-score was “inactive”.
`Cc1ccc(-c2csc(NC(=O)C3=COCCO3)n2)cc1C` showed a B-score of -0.1.
Compound `O=C(c1cccc(F)c1)N1CCN(c2ccc([N+](=O)[O-])c(N3CCCCC3)c2)CC1` has a B-score of -0.07.
For `CC(=O)N1N=C(c2ccccc2)OC1c1cccnc1` (stereo not given), the B-score was “inactive”.
For `CC(Cc1ccccc1)C(=O)N(C)Cc1ccccc1` (stereo not given), the B-score was -0.83.
In the case of `Cc1cccc(-[n+]2c(-c3cccc(Br)c3)[nH]c3nc4ccccc4nc32)c1`, the B-score was -6.92 (active).
For `CCc1noc(C)c1C(=O)Nc1nc(-c2ccccc2)cs1`, the B-score was -0.22.
`CC1(C)Cc2ccccc2/C(=C/C(=O)c2ccccc2)N1` was tested, and the B-score was -5.67 (active).
`COCCCN(C(=O)CSCc1ccc(C)cc1)c1c(N)n(Cc2ccccc2)c(=O)[nH]c1=O` was tested, and the B-score was “inactive”.
For `O=[N+]([O-])c1cccc(Nc2c3ccccc3nc3ccccc23)c1`, the B-score was -5.7 (active).
With `CC(=O)Nc1ccc(NC(=O)CSC2=NS(=O)(=O)c3ccccc3N2)cc1` the B-score was “inactive”.
With `Cc1cccc(N=C2SC(C)CN2C(=O)CN2C(=O)NC3(CCCC3)C2=O)c1` (stereo not given) the B-score was -1.04.
`COc1ccc(Cl)cc1NC(=O)CN(C)C(=O)c1cc2ccccc2cc1OC` gave a B-score of -1.83.
In the case of `CC(=O)c1c(-c2ccccc2)c2ccccc2[nH]c1=O`, the B-score was -0.37.
In the case of `COc1ccc2sc(N(CCCN(C)C)C(=O)c3ccc(S(=O)(=O)N(C)C4CCCCC4)cc3)nc2c1`, the B-score was “inactive”.
`CC(Oc1ccc(F)cc1)C(=O)Nc1ccccc1C(=O)NC1CC1` (stereo not given) gave a B-score of -1.68.
For `CCCCn1c(N)c(N(CCOC)C(=O)c2cccc(S(=O)(=O)N(C)c3ccccc3)c2)c(=O)[nH]c1=O`, the B-score was -0.06.
Compound `CC(C)n1c(COc2ccccc2)nc2ccccc21` has a B-score of -0.24.
For `COc1ccc(Cl)cc1NC(=O)CN(C)Cc1ccc(OC)c(OC)c1`, the B-score was -7.16 (active).
Compound `C=CCn1c(SCc2c(C)noc2C)nc2sc3c(c2c1=O)CCC(C)C3` (stereo not given) has a B-score of -3.13.
`CN1CCc2ccccc2C1Cc1ccccc1NC(=O)c1sc2ccccc2c1Cl` (stereo not given) was tested, and the B-score was -6.56 (active).
In the case of `CC1CN(c2nc(-c3ccccc3)nnc2-c2ccccc2)CC(C)O1` (stereo not given), the B-score was -6.3 (active).
In the case of `COc1ccc(-c2[nH]nc(-c3ccccc3)c2-c2nc3ccccc3[nH]2)cc1`, the B-score was -7.31 (active).
For `Cc1cccc(N2CC(C(=O)Nc3ccccc3N3CCCC3)CC2=O)c1C` (stereo not given), the B-score was “inactive”.
In the case of `CCOC(=O)N1CCN(C(=O)c2nn(-c3ccc(C)cc3)c(=O)c3c2c2ccccc2n3C)CC1`, the B-score was “inactive”.
For `COc1ccc(C(CNC(=O)COc2ccc([N+](=O)[O-])cc2)N2CCCCC2)cc1` (stereo not given), the B-score was -0.69.
Work on `O=C(NC(Cc1ccccc1)C(=O)N1CCCC1C(=O)O)c1ccccc1` (stereo not drawn) (Bz-Phe-Pro-OH; configuration not given here) yielded a B-score of -0.06.
In the case of `COc1ccc(C)cc1NC(=O)Nc1ccccc1SC`, the B-score was “inactive”.
`Cc1ccc(S(=O)(=O)Oc2ccc(/C=N/NC(=O)c3ccncc3)cc2)cc1` was tested, and the B-score was -0.5.
`COc1cc(C(=O)OCC(=O)N(CC(C)C)C2CCS(=O)(=O)C2)ccc1OCC(C)C` (stereo not given) was tested, and the B-score was “inactive”.
`O=C(CSc1nc2ccccc2o1)N1c2ccccc2Sc2ccc(Cl)cc21` gave a B-score of -3.87.
For `COc1ccc(Cl)cc1NS(=O)(=O)c1cccc(C(=O)NC2CCC(O)CC2)c1` (stereo not given), the B-score was “inactive”.
With `Cc1ccc(S(=O)(=O)N2CCOCC2)cc1C(=O)Nc1ccccc1N1CCCC1` the B-score was -6.63 (active).
For `CCOC(=O)CSc1nc2c(sc(=S)n2CCc2ccccc2)c(=O)n1Cc1ccco1`, the B-score was -5.6 (active).
For `CCOc1ccc(/C=C/C(=O)N(CC)CC(=O)NCc2cccs2)cc1OC`, the B-score was “inactive”.
`CCC(O)C1CCN(Cc2cn(-c3ccc(OC)cc3)nc2-c2cccc(F)c2)CC1` (stereo not given) was tested, and the B-score was “inactive”.
With `N#CCCN(C(=O)COC(=O)c1ccc(S(=O)(=O)N2CCCCCC2)cc1)c1ccccc1` the B-score was “inactive”.
`Cc1ccc(C(C(=O)NC2CCCC2)N(Cc2ccco2)C(=O)CCC(=O)Nc2ccccn2)cc1` (stereo not given) showed a B-score of -1.92.
`CC(C)CC(NC(=O)C1CCCN1C(=O)[C@@H](C)NC(=O)OCc1ccccc1)C(=O)NCC(N)=O` (stereo not given in full) (Cbz-[dA][ξP][ξL]G-NH2) was tested, and the B-score was “inactive”.
For `C=CCCN(Cc1ccccc1)S(=O)(=O)c1ccccc1Br`, the B-score was “inactive”.
With `Cn1c(-c2ccc(F)cc2)cnc1SCC(=O)NNC(=O)Cc1ccccc1` the B-score was “inactive”.
With `Cc1cc(OCCCCOc2ccc(C#N)cc2)ccc1[N+](=O)[O-]` the B-score was -6.09 (active).
`CCOC(=O)C1CCc2nc3ccccc3c(=O)n21` (stereo not given) was tested, and the B-score was “inactive”.
With `Cc1ccc(C(=O)NNC(=O)C(C)Oc2ccc3ccccc3c2)o1` (stereo not given) the B-score was “inactive”.
Work on `CC(=O)CC[C@@H](C)O[C@@H]1OC(C)[C@H](O)CC1O` (stereo not given in full) yielded a B-score of -0.8.
With `Cc1ccc(S(=O)(=O)N2CCN(C(=O)c3ccccc3-c3nc4ccccc4s3)CC2)c(C)c1` the B-score was -0.72.
`N#Cc1c(NC(=O)CCCN2C(=O)c3ccccc3C2=O)oc(-c2ccccc2)c1-c1ccccc1` gave a B-score of -1.14.
`CCOC(=O)CC1(NC(=O)c2cc(COc3cncc(Cl)c3)on2)CCCCC1` showed a B-score of -1.68.
Compound `Cc1cc(Cl)c2oc(C(=O)N3CCC(O)(c4ccccc4)CC3)c(C)c2c1` has a B-score of -2.12.
`O=C(Nc1ccc(S(=O)(=O)N2CCCCC2)cc1)C1CCN(C(=O)c2ccc(F)cc2)CC1` showed a B-score of -0.91.
